Test results as given in PubChem BioAssay (EPA / NIEHS).
Inconclusive results are not listed. Activity calls are given as the source filed them. Rule for the calls: active = hit-call score of the fitted dose curve at least 0.9, where 1 is the maximum; inconclusive = response in the unintended direction; inactive = score below 0.9.

Target: human Vitamin D Receptor (VDR), VDR (gene 7421) (UniProt P11473)
Assay: ATG_VDR_TRANS: Attagene TRANS-FACTORIAL HepG2 Assay for human Vitamin D Receptor (VDR) (AID 2283022)
Outline: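 HepG2 cells were transiently transfected with multiple GAL4-UAS reporter units, so signal reflects exogenous chimeric receptor-Gal4 activity. After 24 h compound exposure, reporter mRNA was measured by RT-PCR, fluorescent labelling and capillary electrophoresis, fitted for gain of signal versus DMSO.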

Chain of human Vitamin D Receptor (VDR), VDR (gene 7421) (P11473 whole entry, looked up): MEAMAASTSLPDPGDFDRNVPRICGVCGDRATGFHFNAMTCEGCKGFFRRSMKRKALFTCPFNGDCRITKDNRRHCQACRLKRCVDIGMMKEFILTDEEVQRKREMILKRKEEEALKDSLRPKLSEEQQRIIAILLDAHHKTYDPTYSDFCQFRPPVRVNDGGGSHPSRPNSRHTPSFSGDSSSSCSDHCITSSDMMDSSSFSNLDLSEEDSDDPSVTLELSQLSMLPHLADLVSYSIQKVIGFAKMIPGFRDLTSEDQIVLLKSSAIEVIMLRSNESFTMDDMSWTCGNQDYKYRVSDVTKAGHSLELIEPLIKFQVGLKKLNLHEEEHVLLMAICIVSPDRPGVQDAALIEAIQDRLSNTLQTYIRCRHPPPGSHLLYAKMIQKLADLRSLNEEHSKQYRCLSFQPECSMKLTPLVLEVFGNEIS

outcome, inactive:
CC1(C)O[C@@H]2C[C@H]3[C@@H]4CCC5=CC(=O)C=C[C@]5(C)[C@@]4(F)[C@@H](O)C[C@]3(C)[C@]2(C(=O)CO)O1
CCc1cc(C(C)(C)C)c(O)c(C(C)(C)C)c1
CCCCC1CCC(O)CC1 (stereo not given)
Cc1cc(=O)oc2cc(N(C)C)ccc12
FC(F)(F)COCC(F)(F)F
COCCOC(=O)c1ccccc1C(=O)OCCOC
O=C(c1ccccc1)C(O)c1ccccc1 (stereo not given)
CS(=O)(=O)c1ccc(Cl)cc1
O=Cc1ccccc1S(=O)(=O)O
CC(C)c1ccccc1O
COc1ccc(CCC(C)=O)cc1
CN1CCOCC1
CCCCCc1ccco1
CS(C)=O
O=C(CC(=O)c1ccccc1)c1ccccc1
CCCC[O][Al]([O]CCCC)[O]CCCC
N#Cc1ccc(CC(=O)c2cccc(C(F)(F)F)c2)cc1
C=CCCC(=O)/C=C/C1C(C)=CCCC1(C)C (stereo not given)
CCCC1O[C@@H]2C[C@H]3[C@@H]4CCC5=CC(=O)C=C[C@]5(C)[C@H]4[C@@H](O)C[C@]3(C)[C@]2(C(=O)CO)O1 (stereo not given in full)
CC(C)(C)OC(=O)c1ccc(O)cc1
OCC(O)c1ccccc1 (stereo not given)
CCCCCC(=O)CC
ClC(c1ccccc1)(c1ccccc1)c1ccccc1
N[C@@H](Cc1cc(I)c(Oc2cc(I)c(O)c(I)c2)c(I)c1)C(=O)O
CCCCC(CC)COC(=O)c1ccc(O)cc1 (stereo not given)
CC(C)=CCCC(C)CC(=O)O (stereo not given)
CCCOCCO
CCN(CCC#N)c1ccc(N=Nc2ccc([N+](=O)[O-])cc2)cc1
ON=C1CCCCC1
C=COCCOCCOC=C
C1CCOC1
Nc1c(Cl)cc(Cl)cc1[N+](=O)[O-]
C[C@H]1C[C@@H](O)CC(C)(C)C1
Brc1ccc(Br)c(Br)c1
O=C(Nc1ccc2c(c1)Cc1ccccc1-2)C(F)(F)F
C[Si]1(C)O[Si](C)(C)O[Si](C)(C)O1
CCCC(=O)C(CC)Sc1ccoc1C (stereo not given)
NC1CCCCC1N (stereo not given)
CCOC(=O)CN
CCOC(=O)CCc1ccccc1
